Measured values from PubChem BioAssay (NCATS).
Unmarked numbers belong to inactive results. Results filed as inconclusive are left out. Active and inactive are the calls of the source. Unless noted, calls follow the shape of the dose curve; as a rule, active = well fitted curve in either direction with a large enough effect (not every such curve was filed as active); inconclusive = small, poorly fitted or top-dose-only effect, or another doubt; inactive = flat fitted curve, though single readings scatter.

What was measured:
[1] = AP1 Signaling Pathway (AID 357); settings: ME-180 AP-1-bla reporter, EGF-induced, beta-lactamase ratio, 5 h; at 7.69 µM (top of the series) unless noted;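 also: ME-180 reporter cells stimulated with EGF at its EC50 level; % is scaled to controls: 0 for no effect and ±100 for the full control effect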
Procedure, shortened: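 First, ME-180 AP-1-bla cells were cultured overnight at 37 °C in low-serum Opti-MEM. Next, titrated compounds with EC50 EGF were incubated 5 hours. Finally, CCF4 was added for 2.5 hours and the 460/530 nm ratio recorded.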

[2] = NFAT Signaling Pathway (AID 444); settings: Jurkat NFAT-bla M1, carbachol, beta-lactamase ratio, 5 h; at 7.69 µM (top of the series) unless noted;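 also: carbachol stimulus at about its EC50 of 1 µM final; % is scaled to controls: 0 for no effect and ±100 for the full control effect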
Procedure, shortened: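 Jurkat cells carrying an NFAT-driven β-lactamase reporter and co-transfected muscarinic M1 receptor were treated with compound plus carbachol (1 uM final, an EC50 level) for 5 h at 37 °C. CCF4 loading followed for 1 h at RT; 460/530 nm ratio gave %activity.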

[3] = Stat Signaling Pathway (AID 446); settings: ME-180 (cervical carcinoma) SIE beta-lactamase reporter, IL-6 stimulated, 5 h; at 7.69 µM (top of the series) unless noted;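 also: ME-180 cervical cancer cells given 40 pM IL-6 alongside compound; SIE-controlled beta-lactamase reporter measured as 460/530 nm FRET emission ratio; % is scaled to controls: 0 for no effect and ±100 for the full control effect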
Procedure, shortened: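 Normalization used AC90 stimulation (300 pM IL-6) and AC90 inhibition (125 nM pan-JAK inhibitor at 40 pM IL-6). The underlying signal is SIE-driven beta-lactamase in ME-180 cells after 5 h IL-6 exposure with compound.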

[4] = molecular target: Glucocorticoid receptor (Homo sapiens) (UniProt P04150); experiment: GR-GFP Redistribution (AID 450;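 active = compounds whose dose series gives a full or clear partial fitted curve of increased nuclear translocation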; also: potency is read from the fitted curve at half-maximal effect); settings: U2OS GR-GFP nuclear translocation, laser cytometry, 2 h
[5] = molecular target: Glucocorticoid receptor (Homo sapiens) (UniProt P04150); experiment: GR-EFC Redistribution (AID 451; calls by dose curve; also: potency is read from the fitted curve at half-maximal effect); settings: CHO-K1 GR-EFC translocation, beta-gal luminescence, 2 h
Procedure, shortened: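 CHO-K1 cells stably expressing nuclear-localized β-gal enzyme acceptor and GR fused C-terminally to the enzyme donor fragment; ligand-driven nuclear translocation restores β-gal by complementation. Compounds titrated up to 46 uM final, 2 h at 37 °C; luminescence read.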

[6] = molecular target: Mitogen-activated protein kinase 10 (Mus musculus) (UniProt Q61831); experiment: JNK3 AlphaScreen Assay (AID 530);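 also: kinase came from lysate of stimulated human HepG2 cells; signal reports phosphorylation of biotinylated GST-cJun 1-79 at Ser73 with 10 µM ATP; % is scaled to controls: 0 for no effect and ±100 for the full control effect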
Procedure, shortened: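 Biotinylated GST-cJun(1-79) served as substrate for JNK3 in HepG2 lysates stimulated with IL-1beta and TNF-alpha. ATP was 10 uM final, pH 7.6. Ser73 phosphorylation was quantified by AlphaScreen (680 nm excitation).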

[7] = molecular target: 3',5'-cyclic-AMP phosphodiesterase 4B (Homo sapiens) (UniProt Q07343); experiment: qHTS Assay for Inhibitors of PDE-IV (AID 607; active = well fitted activation curve with a large enough effect in the main read-out, with a control signal flat, not every such curve was filed as active; also: % of control where 0% means no effect)
Procedure, shortened: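 HEK293 ACTOne cells with CNG channel (1000/well), endogenous PDE4; membrane potential dye, compounds up to 22.9 uM final. Fluorescence Ex 535/Em 590; RO 20-1724 (100 uM final) as reference.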

[8] = molecular target: Cytochrome P450 1A2 (Homo sapiens) (UniProt P05177); experiment: p450-cyp1a2 (AID 410; calls by dose curve; also: potency is read from the fitted curve at half-maximal effect;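 as to activity change, negative = inhibition: -100% = full effect of reference inhibitor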)
Procedure, shortened: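 20nM CYP1A2, 100uM Luciferin-ME (=Km), 100mM KPO4; cpd 10 min RT; +NADPH regen, 60 min RT; stop/detect 20 min; luminescence. Normalized to furafylline 57 uM = full inhibition.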

[9] = molecular target: Cytochrome P450 3A4 (Homo sapiens) (UniProt P08684); experiment: qHTS Assay for Inhibitors and Substrates of Cytochrome P450 3A4 (AID 884; active = well fitted inhibition curve with a large enough effect; also: nearly all actives have a fitted effect of over 50% in size; also: potency is read from the fitted curve at half-maximal effect)
Procedure, shortened: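 Luminescent readout of luciferin produced by CYP3A4 (20 nM) dealkylation of Luciferin-PPXE, 25 uM (its KM). NADPH-driven reaction ran 60 min at RT after 10 min compound preincubation; data scaled to 57 uM ketoconazole as 100% inhibition.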

Chain of Glucocorticoid receptor (Homo sapiens) (P04150 whole entry, looked up, the tested form may be a part): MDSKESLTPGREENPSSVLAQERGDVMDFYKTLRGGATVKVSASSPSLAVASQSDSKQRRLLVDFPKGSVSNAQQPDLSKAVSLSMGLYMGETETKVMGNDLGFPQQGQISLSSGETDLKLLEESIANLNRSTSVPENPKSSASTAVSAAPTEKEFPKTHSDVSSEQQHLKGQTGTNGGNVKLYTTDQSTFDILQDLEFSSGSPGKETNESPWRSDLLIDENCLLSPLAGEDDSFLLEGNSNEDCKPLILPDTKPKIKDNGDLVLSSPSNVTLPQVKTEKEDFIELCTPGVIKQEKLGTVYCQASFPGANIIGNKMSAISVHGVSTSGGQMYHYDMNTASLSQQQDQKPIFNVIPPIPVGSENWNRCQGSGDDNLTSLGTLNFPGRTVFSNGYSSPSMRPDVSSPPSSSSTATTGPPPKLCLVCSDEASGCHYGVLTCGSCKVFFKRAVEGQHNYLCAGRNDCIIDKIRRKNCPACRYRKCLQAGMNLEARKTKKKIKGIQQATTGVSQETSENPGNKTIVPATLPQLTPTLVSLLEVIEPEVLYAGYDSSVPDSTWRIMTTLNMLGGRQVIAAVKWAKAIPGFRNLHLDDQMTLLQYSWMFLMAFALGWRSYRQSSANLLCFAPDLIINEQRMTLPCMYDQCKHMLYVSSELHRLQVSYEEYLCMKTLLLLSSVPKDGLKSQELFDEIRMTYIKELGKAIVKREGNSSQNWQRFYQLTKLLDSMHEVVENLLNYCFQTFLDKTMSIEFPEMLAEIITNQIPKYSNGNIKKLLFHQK
Chain of 3',5'-cyclic-AMP phosphodiesterase 4B (Homo sapiens) (Q07343 whole entry, looked up): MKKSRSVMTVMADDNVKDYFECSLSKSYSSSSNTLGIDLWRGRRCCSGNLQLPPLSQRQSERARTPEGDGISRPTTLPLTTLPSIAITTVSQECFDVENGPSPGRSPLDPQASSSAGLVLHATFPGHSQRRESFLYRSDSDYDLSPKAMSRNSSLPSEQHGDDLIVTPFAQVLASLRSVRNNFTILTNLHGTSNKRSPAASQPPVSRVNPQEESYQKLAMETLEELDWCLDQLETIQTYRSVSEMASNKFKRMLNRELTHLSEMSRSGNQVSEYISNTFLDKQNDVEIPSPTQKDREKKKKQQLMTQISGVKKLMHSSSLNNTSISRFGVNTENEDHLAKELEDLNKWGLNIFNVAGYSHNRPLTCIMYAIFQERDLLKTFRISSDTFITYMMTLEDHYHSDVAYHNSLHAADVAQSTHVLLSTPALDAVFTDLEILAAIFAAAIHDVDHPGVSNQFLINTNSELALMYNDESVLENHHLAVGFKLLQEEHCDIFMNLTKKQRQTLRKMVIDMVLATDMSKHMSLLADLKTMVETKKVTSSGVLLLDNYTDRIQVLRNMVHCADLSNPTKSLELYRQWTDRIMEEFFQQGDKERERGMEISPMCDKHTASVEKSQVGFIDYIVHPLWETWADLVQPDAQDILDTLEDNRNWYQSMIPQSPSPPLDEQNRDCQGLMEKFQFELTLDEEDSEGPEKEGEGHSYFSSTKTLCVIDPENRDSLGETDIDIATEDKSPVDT
Chain of Cytochrome P450 1A2 (Homo sapiens) (P05177 whole entry, looked up): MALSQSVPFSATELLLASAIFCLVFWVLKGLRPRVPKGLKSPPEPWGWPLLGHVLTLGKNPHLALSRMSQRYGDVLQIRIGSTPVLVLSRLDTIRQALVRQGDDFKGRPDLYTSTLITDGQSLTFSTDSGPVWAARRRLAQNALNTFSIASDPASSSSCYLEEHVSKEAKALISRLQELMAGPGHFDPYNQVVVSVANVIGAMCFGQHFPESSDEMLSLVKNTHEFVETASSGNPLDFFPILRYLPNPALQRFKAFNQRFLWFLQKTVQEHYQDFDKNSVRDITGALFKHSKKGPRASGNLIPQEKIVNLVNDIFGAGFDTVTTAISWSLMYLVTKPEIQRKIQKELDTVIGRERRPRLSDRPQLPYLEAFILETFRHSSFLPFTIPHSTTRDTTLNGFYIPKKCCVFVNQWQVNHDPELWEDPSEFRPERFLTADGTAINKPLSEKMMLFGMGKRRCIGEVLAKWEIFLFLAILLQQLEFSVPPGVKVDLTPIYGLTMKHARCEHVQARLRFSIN
Chain of Cytochrome P450 3A4 (Homo sapiens) (P08684 whole entry, looked up): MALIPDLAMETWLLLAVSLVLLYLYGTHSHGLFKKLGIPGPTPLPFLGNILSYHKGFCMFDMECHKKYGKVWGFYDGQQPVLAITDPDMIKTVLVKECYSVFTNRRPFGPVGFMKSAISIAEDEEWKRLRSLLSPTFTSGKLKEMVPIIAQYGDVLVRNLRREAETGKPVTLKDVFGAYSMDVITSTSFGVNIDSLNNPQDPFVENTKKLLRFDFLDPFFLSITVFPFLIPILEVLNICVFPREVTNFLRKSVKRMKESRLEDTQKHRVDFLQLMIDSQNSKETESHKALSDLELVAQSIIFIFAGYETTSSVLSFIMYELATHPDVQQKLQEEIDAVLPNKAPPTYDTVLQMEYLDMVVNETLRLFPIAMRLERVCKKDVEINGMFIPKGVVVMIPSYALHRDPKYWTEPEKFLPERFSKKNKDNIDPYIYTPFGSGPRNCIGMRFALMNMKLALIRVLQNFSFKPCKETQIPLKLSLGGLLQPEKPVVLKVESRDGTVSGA

| SMILES | activity change, negative = inhibition [1] | activity change, negative = inhibition [2] | activity, negative = inhibition [3] | Potency [4] [µM] | Potency [5] [µM] | activity change, negative = inhibition [6] | outcome [7] | Potency [8] | Potency [9] | Potency [6] | activity change, negative = inhibition [9] |
| --- | --- | --- | --- | --- | --- | --- | --- | --- | --- | --- | --- |
| Cc1ccc(S(=O)ON2CCC(C(=O)O)(c3ccccc3)CC2)cc1 (centres undefined) | -1.29% | 5.73% | 8.69% | > 46 | > 9.22 | 5.44% [at 11.4 µM] | inactive |  |  |  |  |
| COc1cc2c(cc1O)C[C@@H]1c3c(cc(O)c(OC)c3-2)CCN1C |  | -0.493% | 0.101% | > 46 | > 9.22 | 4.75% [at 11.4 µM] | inactive | 3.98 µM (active) |  |  |  |
| CC[C@@H]1[C@@H]2Cc3ccc(O)cc3[C@@]1(CC)CCN2C | -9.39% | 17.1% | 2.87% |  |  | 2.22% [at 11.4 µM] | inactive |  |  |  |  |
| Cc1ccc(NC(=[OH+])c2cc3ccccc3cc2O)c(C)c1.Cc1ccc(NC(=[OH+])c2cc3ccccc3cc2O)c(C)c1.[Ni] |  |  |  | > 46 | > 9.22 | 1.02% [at 11.4 µM] | inactive | 0.251 µM (active) |  |  |  |
| C(=NCCN1CCOCC1)=NC1CCCCC1 | -1.14% | 12.1% | 19.2% | > 46 |  | 3.92% [at 11.4 µM] | inactive |  |  |  |  |
| COc1cccc2c1C(=O)c1c(O)c3c(c(O)c1C2=O)C[C@](O)(/C(C)=N\O)C[C@@H]3O[C@H]1C[C@H](N)[C@@H](O)[C@H](C)O1 | 26.1% | -24.2% |  | > 46 | > 9.22 | -16.4% [at 11.4 µM] | inactive |  |  |  |  |
| O=C(Nc1ccc([As](=O)(O)O)cc1)Nc1cccc(Cl)c1Cl | -0.577% | 6.56% |  | > 46 | > 9.22 | 0.483% [at 11.4 µM] | inactive |  |  |  |  |
| CSC([N-]/N=C/c1cccc(C)n1)=[S]=[Cu].CS[C@H]([S-])[N-]/N=C/c1cccc(C)n1 |  | -102% (active) |  | > 46 | > 9.22 | -6.87% [at 11.4 µM] | inactive | 0.631 µM (active) | 3.98 µM (active) |  |  |
| COc1ccc2c(c1)[C@]13CCCC[C@@H]1[C@H](C2)NCC3 | 15.6% [at 38 µM] | 4.42% [at 38 µM] | -11.2% [at 38 µM] | > 46 | > 46 |  | inactive | inactive |  | inactive |  |
| CCNCCC1(CC)C(=O)NC(=O)NC1=O | 0.916% | 11.4% | 2.13% | > 46 |  | 3.87% [at 11.4 µM] | inactive |  |  |  |  |
| C=C[C@@H]1CN2CC[C@H]1C[C@H]2[C@H](O)c1ccnc2ccccc12 |  | 0.393% | 3.16% | > 46 | > 9.22 | 5.22% [at 11.4 µM] | inactive | inactive |  |  |  |
| C[C@H]1CC[C@@]2(NC1)O[C@@H]1C[C@@H]3[C@@H]4CC=C5C[C@@H](O)CC[C@]5(C)[C@@H]4CC[C@]3(C)[C@H]1[C@@H]2C |  | 24.2% | 7.42% | > 46 | > 9.22 | -0.366% [at 11.4 µM] | inactive | inactive |  |  | 33.7% [at 11.4 µM] |
| CC(=O)O[C@H]1CC[C@H]2[C@@H]3CCC4=C[C@@H](C5SCCS5)[C@H](OC(C)=O)C[C@]4(C)[C@H]3CC[C@@]12C | -2.54% |  | 0.282% | > 46 | > 9.22 | 5.72% [at 11.4 µM] | inactive |  |  |  |  |
| COC(=O)c1c(C)ccc2c(O)c3c(cc12)C(=O)c1c2c(cc(O)c1C3=O)[C@@]1(C)O[C@@](C)(O2)[C@@H](O)[C@H](N(C)C)[C@H]1O |  | -7.69% | 10.6% | > 46 | > 9.22 | -7.99% [at 11.4 µM] | inactive | 5.01 µM (active) |  |  |  |
| O=C(O)[C@H]1C2c3ccccc3C(c3ccccc32)[C@@H]1C(=O)NCC1CC1 | 1.37% | -3.96% | 26.5% | > 46 | > 9.22 | 2.32% [at 11.4 µM] | inactive |  |  |  |  |
| Cc1ccc(S(=O)(=O)O[C@H]2CN3CCC2CC3)cc1 | 10.6% |  | -1.72% | > 46 | > 9.22 | 5.42% [at 11.4 µM] | inactive |  |  |  |  |
